Sampled rows, rich in hits. Any-hit rate of the full collection: about 12%.
BAZ2B inh: BAZ2B (human) inhibition | Q9UIF8 | AID 504333 | Potency, µM (top dose mostly 114 µM), for inactives: at the highest dose activity change, negative = inhibition, most hits filed as inhibitors | hit rate 4.4% among 360,000 | AlphaScreen BAZ2B-H3K14Ac peptide displacement; note: % is set by controls: 0 for no effect and ±100 for the full control effect; nearly all actives have a fitted effect of over 60% in size
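Inhibition is scored as reduced AlphaScreen emission. The BAZ2B/b-H3(5-23)K14Ac complex (50 nM each) in PBS pH 7.4, 0.01% Tween-20 meets compound (up to 110 uM) for 30 min at RT before bead addition.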
Sfp PPTase inh: Sfp phosphopantetheinyl transferase inhibition | Biochemical Sfp PPTase activity, qHTS | Potency, µM, for inactives: largest response in the series, negative = inhibition, usual class: inhibitors | hit rate 3.5% among 310,000;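 note: the enzyme is Sfp with the accession as filed and its product quenches rhodamine fluorescence; 0% = enzyme reaction without inhibitor and -100% = no enzyme wells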
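Fluorescence-quenching assay with 15 nM Sfp, 5 uM rhodamine-CoA and 12.5 uM BHQ-2-labelled ybbR peptide in pH 7.6 Hepes/MgCl2 buffer. Enzyme was pre-incubated with compound for 15 min at room temperature. Rate was taken from the 30-min fluorescence change (525/598 nm).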
JMJD2A Tudor: inhibitors of human JMJD2A Tudor domain; O75164; AlphaScreen JMJD2A-Tudor / H3K4me3 peptide binding; Potency, µM (top dose mostly 114 µM), for inactives: at the top dose activity change, negative = inhibition, actives largely listed as inhibitors; hit rate 4.4% among 390,000; AID 504339; note: % is set by controls: 0 for no effect and ±100 for the full control effect; nearly all actives have a fitted effect of over 50% in size
Target sequence (O75164 whole entry, looked up, the tested form may be a part): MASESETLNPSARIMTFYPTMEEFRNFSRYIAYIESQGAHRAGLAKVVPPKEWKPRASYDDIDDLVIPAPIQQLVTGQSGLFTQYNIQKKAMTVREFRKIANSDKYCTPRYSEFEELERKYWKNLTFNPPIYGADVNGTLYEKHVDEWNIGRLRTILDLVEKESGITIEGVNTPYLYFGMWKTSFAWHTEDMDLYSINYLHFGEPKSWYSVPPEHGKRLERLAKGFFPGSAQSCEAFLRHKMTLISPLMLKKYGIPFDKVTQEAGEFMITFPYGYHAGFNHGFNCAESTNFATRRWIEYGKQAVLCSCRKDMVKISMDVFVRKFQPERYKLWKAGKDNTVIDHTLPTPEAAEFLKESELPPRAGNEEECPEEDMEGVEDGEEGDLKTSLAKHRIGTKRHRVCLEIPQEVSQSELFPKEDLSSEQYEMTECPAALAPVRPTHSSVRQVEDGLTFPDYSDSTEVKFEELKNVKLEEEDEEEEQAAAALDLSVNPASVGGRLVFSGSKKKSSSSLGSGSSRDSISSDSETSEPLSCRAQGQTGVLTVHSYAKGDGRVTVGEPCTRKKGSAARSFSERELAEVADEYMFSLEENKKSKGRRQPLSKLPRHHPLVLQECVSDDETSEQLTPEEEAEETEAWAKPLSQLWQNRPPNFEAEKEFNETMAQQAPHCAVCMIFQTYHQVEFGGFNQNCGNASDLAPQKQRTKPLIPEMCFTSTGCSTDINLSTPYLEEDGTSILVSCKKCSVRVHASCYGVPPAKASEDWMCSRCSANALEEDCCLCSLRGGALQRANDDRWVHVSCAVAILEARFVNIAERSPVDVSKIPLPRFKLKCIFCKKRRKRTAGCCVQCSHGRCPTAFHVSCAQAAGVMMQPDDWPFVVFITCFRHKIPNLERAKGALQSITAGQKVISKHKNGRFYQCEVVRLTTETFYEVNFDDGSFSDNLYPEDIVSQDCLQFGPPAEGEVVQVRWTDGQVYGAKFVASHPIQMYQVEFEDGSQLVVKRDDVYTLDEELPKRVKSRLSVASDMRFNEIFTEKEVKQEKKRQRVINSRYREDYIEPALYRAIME
G9a block: inhibitors of human histone lysine methyltransferase G9a. Q96KQ7. G9a H3K9 monomethylation, AlphaScreen, 2 h. Potency, µM (titrated, usually from 102 µM), for inactives: at the top dose activity, negative = inhibition, usual class: inhibitors. hit rate 8.8% among 350,000; note: % is set by controls: 0 for no effect and ±100 for the full control effect; nearly all actives have a fitted effect of over 75% in size
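Using a bead-based AlphaScreen, monomethylated H3K9 product from 2 h room-temperature reactions (G9a 20 nM, peptide 500 nM, SAM 20 uM) was detected with 0.5 ug/mL rabbit anti-H3K9me1 antibody.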
L3MBTL1 block: L3MBTL1 (human) inhibition; AID 485360; Potency, µM (doses to about 57.1 µM), for the others: at the top dose activity, negative = inhibition, usual class: inhibitors; hit rate 0.66% among 230,000; AlphaScreen L3MBTL1–H3K9me1 peptide binding; Q9Y468; note: % is set by controls: 0 for no effect and ±100 for the full control effect; nearly all actives have a fitted effect of over 60% in size
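L3MBTL1 50 nM + b-AHA-H3(1-15)K9me1 75 nM, 30 min RT; compound added, 30 min RT; streptavidin donor/Ni-chelate acceptor beads 10 ug/mL each final, 30 min RT dark; AlphaScreen read.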
HP1b binding inh: inhibitors of HP1-beta chromodomain binding to methylated histone tails; AlphaScreen HP1-beta / biotin-H3K9me3 peptide binding; Potency, µM (top dose mostly 114 µM), for inactives: at the top dose activity change, negative = inhibition, actives largely listed as inhibitors; hit rate 0.56% among 390,000; AID 540317; note: nearly all actives have a fitted effect of over 70% in size
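HP1-beta protein (50 nM final) preincubated 30 min at room temperature with biotinylated H3(1-18)K9me3 peptide (50 nM) in PBS pH 7.4, 0.01% Tween-20, then compound added for 30 min. AlphaScreen streptavidin donor/nickel chelate acceptor beads (10 ug/mL final), 30 min dark, luminescence read.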
* = called active by the depositor; [ ] = dose if it differs, or a comment. Calls come from the whole dose curve; as a rule, active = well fitted curve in the direction sought with a large enough effect; inconclusive = small, poorly fitted or top-dose-only effect, or another doubt; inactive = no such curve, though single readings can be large; an effect the other way counts as inactive or inconclusive. Potency is the fitted concentration of half-maximal effect.

Results for CCCCn1c(N)c(N(CCC(C)C)C(=O)CSc2nc3ccccc3n2C)c(=O)[nH]c1=O ?
JMJD2A Tudor: 79µM*; HP1b binding inh: -39%

Results for O=C(O)c1csc(-c2cccc(Cl)c2)n1 ?
BAZ2B inh: -26%; Sfp PPTase inh: -15%; JMJD2A Tudor: -3%[11.4 µM]; G9a block: 40µM*; HP1b binding inh: 11%

Results for CCCn1cc(S(=O)(=O)c2ccc(CC)cc2)c(=O)c2cc(F)c(N3CCN(C)CC3)cc21 ?
BAZ2B inh: 0%; JMJD2A Tudor: -4%; G9a block: -5%[59 µM]; HP1b binding inh: 11%

Results for CC(=O)Oc1ccc(C(=O)OCC(=O)c2c(N)n(C)c(=O)n(C)c2=O)cc1OC(C)=O ?
BAZ2B inh: -25%; Sfp PPTase inh: 18%; JMJD2A Tudor: 9%; G9a block: 50µM*; L3MBTL1 block: -3%; HP1b binding inh: 21%

Results for CCCSc1nc(O)c(C(c2ccc(OC)c(O)c2)c2c(O)nc(SCCC)n(C)c2=O)c(=O)n1C ?
BAZ2B inh: -8%; Sfp PPTase inh: inconclusive; JMJD2A Tudor: -10%; G9a block: 10µM*; L3MBTL1 block: 2%; HP1b binding inh: 14%

What do the screens show for `O=C(CSc1nnc(-c2cc3ccccc3cc2O)n1Cc1ccco1)N1CCc2ccccc2C1`?
BAZ2B inh: -25%; Sfp PPTase inh: 45µM*; JMJD2A Tudor: -29%; G9a block: inconclusive; HP1b binding inh: 23%

How did O=C(Nc1ccc(Cl)c(Cl)c1)C1C2C=CC3(O2)C1C(=O)N(CCN1CCCCC1)C3C(=O)NC1CCCCC1 (stereo not drawn) do in these assays?
BAZ2B inh: 2%; Sfp PPTase inh: 6%; JMJD2A Tudor: -13%; G9a block: 45µM*; HP1b binding inh: 12%

How did Cc1ccc(CNC(=O)c2nn(C)c3c2CSc2ccc(C)cc2-3)cc1 do in these assays?
BAZ2B inh: -9%; JMJD2A Tudor: -2%; G9a block: -10%[12.7 µM]; HP1b binding inh: 22%

Results for COc1cc([N+](=O)[O-])ccc1NC(=O)NNC(=O)CCc1ccccc1 ?
BAZ2B inh: -20%; Sfp PPTase inh: 7%; JMJD2A Tudor: -26%; G9a block: -4%; HP1b binding inh: 22%

Results for CCOc1ccc(C=NNc2ccc(S(=O)(=O)Nc3ccccc3C(=O)O)cc2[N+](=O)[O-])cc1 ?
JMJD2A Tudor: 22µM*; L3MBTL1 block: 16µM*; HP1b binding inh: 40µM*

How did CC1CN(C(=O)COC(=O)c2ccc(F)cc2Cl)CC(C)O1 (stereo not drawn) do in these assays?
BAZ2B inh: 9%; Sfp PPTase inh: 27%; JMJD2A Tudor: -5%; G9a block: -8%; HP1b binding inh: 13%

How did CCOc1ccccc1NC(=O)Cn1nnc2sc(-c3ccccc3)cc2c1=O do in these assays?
BAZ2B inh: -15%; JMJD2A Tudor: -29%; G9a block: 0%[59 µM]; HP1b binding inh: 21%

Results for CCCc1ccc(S(=O)(=O)N2CCN(Cc3ccco3)CC2)cc1 ?
BAZ2B inh: -5%; Sfp PPTase inh: 2%; JMJD2A Tudor: -23%; HP1b binding inh: 10%

How did CCOc1ccc(NC(=O)c2cnn3c2NC(c2cccc(OC)c2)=CC3c2ccccc2)cc1 (stereo not drawn) do in these assays?
BAZ2B inh: -7%; JMJD2A Tudor: -14%; G9a block: -4%[59 µM]; HP1b binding inh: 27%

How did CN(CCO)c1nc(N)c2c(N)nc3c(c2c1C#N)CC(=O)N3C1CCCC1 do in these assays?
BAZ2B inh: inconclusive; Sfp PPTase inh: 50µM*; G9a block: inconclusive; L3MBTL1 block: -17%

What do the screens show for `NC(=S)N/N=C1\CC(c2ccc3c(c2)OCCCO3)Oc2ccc(F)cc21` (stereo not drawn)?
BAZ2B inh: 25µM*; Sfp PPTase inh: 1%; JMJD2A Tudor: inconclusive; HP1b binding inh: -22%

How did Cc1cc(OCCn2cc(C(=O)c3cccs3)c3ccccc32)ccc1Cl do in these assays?
BAZ2B inh: 8%; JMJD2A Tudor: -13%; G9a block: 17%[59 µM]; HP1b binding inh: 80%

How did O=S(=O)(c1cc(Cl)cc(Cl)c1)N1CCN(c2nc(-c3cccs3)nc3ccccc23)CC1 do in these assays?
JMJD2A Tudor: -17%; HP1b binding inh: 38%

Results for COc1ccc(Br)cc1CN1CCN(C(=O)c2ccco2)CC1 ?
BAZ2B inh: 28µM*; Sfp PPTase inh: inconclusive; JMJD2A Tudor: 7.1µM*; G9a block: 10µM*; HP1b binding inh: 32µM*

Results for CCC(C(=O)Nc1cc(F)ccc1F)n1nc(-c2cc(C)ccc2C)ccc1=O (stereo not drawn) ?
BAZ2B inh: 1%; JMJD2A Tudor: -18%; G9a block: 2%[59 µM]; HP1b binding inh: 21%

What do the screens show for `CC(C)CCn1c(O)c(N=NC(=O)Cn2ccc(C(F)(F)F)n2)c2ccccc21`?
BAZ2B inh: 3%; Sfp PPTase inh: 20%; JMJD2A Tudor: 50µM*; G9a block: -9%[59 µM]; L3MBTL1 block: -3%; HP1b binding inh: 4%

Results for CCOc1ccccc1NC(=O)CCc1c(C)nc2c(c(C)nn2-c2ccccc2)c1C ?
BAZ2B inh: -1%; JMJD2A Tudor: -1%; G9a block: -10%[59 µM]; HP1b binding inh: 41%

What do the screens show for `CCCN(CCC)C(=O)Cn1c(SCc2cccc(F)c2)nc2cccnc21`?
BAZ2B inh: 1%; JMJD2A Tudor: -17%; G9a block: -1%[59 µM]; HP1b binding inh: -7%

Results for CC1=CC2C(CC1=O)C(C)=CCC2C(C)C (stereo not drawn) ?
Sfp PPTase inh: -6%

What do the screens show for `Cc1cccc(N2CCN(C(=O)c3nn(C)c4c3CSc3ccccc3-4)CC2C)c1` (stereo not drawn)?
BAZ2B inh: -10%; JMJD2A Tudor: -6%; G9a block: -42%[59 µM]; HP1b binding inh: 45%

Results for COc1cc(CNc2ccc(O)cc2)cc(Br)c1OCc1ccccc1 ?
BAZ2B inh: 40µM*; Sfp PPTase inh: 22µM*; JMJD2A Tudor: 45µM*; G9a block: 25µM*; L3MBTL1 block: -26%; HP1b binding inh: inconclusive

What do the screens show for `COc1ccc(-n2cc(C#N)c(=O)n(Cc3ccc(F)cc3)c2=O)cc1`?
BAZ2B inh: -29%; Sfp PPTase inh: 0%; JMJD2A Tudor: -12%; G9a block: -4%; L3MBTL1 block: -19%; HP1b binding inh: 32%

How did COc1ccc(NC(=O)Cc2nnc(SCC(=O)NC3CCCCC3)n2C)cc1 do in these assays?
BAZ2B inh: 1%; Sfp PPTase inh: 4%; JMJD2A Tudor: -16%; G9a block: 11%; HP1b binding inh: 22%
